# Screening data (PubChem)
# PME-1 inh – blocks human protein phosphatase methylesterase 1. Q9Y570. recombinant PME-1, FP-Rh probe fluorescence polarization. inhibition, % at 5.9 µM. 320,000 tested, 0.53% active;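 active = inhibition above the campaign mean of all compounds plus 3 SD, cut at about 26% in these data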;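 note: competitive labeling of PME-1 active site by serine hydrolase directed probe; inhibitors block probe labeling so polarization falls and inhibition rises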
# LYPLA2 counter – LYPLA2 (human) inhibition in PME1 counter-screen; 320,000 tested, 0.38% active; inhibition, % at 5.9 µM; recombinant LYPLA2, FP-Rh probe fluorescence polarization; O95372;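 active = inhibition above the screen-wide mean plus 3 SD, limit set per campaign, cut at about 26% in these data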
# LYPLA1 inh – counter-screen for PME1 inhibitors: inhibitors of human LYPLA1 | recombinant LYPLA1, FP-Rh probe fluorescence polarization | inhibition, % at 5.9 µM | 320,000 tested, 0.16% active;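 active = inhibition above the mean of all tested compounds plus 3 SD, set per campaign, cut at about 14% in these data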;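 note: inhibitors block serine hydrolase probe labeling of LYPLA1 so polarization falls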
# Fam108B counter – blocks mouse Fam108B hydrolase in RBBP9 counter-screen; recombinant Fam108B, FP-Rh probe fluorescence polarization; inhibition, % at 9.51 µM; 300,000 tested, 0.33% active; AID 1947;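 active = inhibition above the screen mean inhibition plus 3 SD, computed separately per campaign, cut at about 18% in these data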;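 note: inhibitors lower polarization as less probe binds the enzyme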
# PREPL inh – inhibits the human prolyl oligopeptidase-like enzyme. Q4J6C6. recombinant PREPL, fluorescence polarization activity-based probe. inhibition, % at 5.96 µM. 320,000 tested, 0.68% active. AID 2751
# MEX-5 binding – C. elegans MEX-5 TCR-2 RNA binding activity; MEX-5/FITC-TCR2 RNA binding, fluorescence polarization; stronger effect = lower value; activity score (negative = inhibition of binding), % at 10 µM; 300,000 tested, 0.38% active; AID 1832;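 active = inhibition past about -25% in most replicates, and total fluorescence under double the plate's negative control median, limit read from the data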
# Target sequence (Q9XUB2 whole entry, looked up): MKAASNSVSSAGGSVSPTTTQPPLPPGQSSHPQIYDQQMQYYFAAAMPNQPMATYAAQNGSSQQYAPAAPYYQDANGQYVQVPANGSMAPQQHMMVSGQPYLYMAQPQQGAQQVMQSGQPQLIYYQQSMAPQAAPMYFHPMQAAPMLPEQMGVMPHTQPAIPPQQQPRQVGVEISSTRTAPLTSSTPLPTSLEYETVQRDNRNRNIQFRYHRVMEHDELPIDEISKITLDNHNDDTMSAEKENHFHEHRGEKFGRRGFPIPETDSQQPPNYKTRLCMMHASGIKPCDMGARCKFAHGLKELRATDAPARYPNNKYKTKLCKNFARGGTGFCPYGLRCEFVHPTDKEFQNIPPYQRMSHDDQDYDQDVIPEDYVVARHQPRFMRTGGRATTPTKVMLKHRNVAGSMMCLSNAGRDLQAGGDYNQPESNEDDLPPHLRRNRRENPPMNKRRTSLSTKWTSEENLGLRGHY
# PREPL confirm – confirmation of human PREPL enzyme inhibitors; shares compounds with PREPL inh; recombinant PREPL, fluorescence polarization activity probe; AID 2803; 2,000 tested, 67% active; inhibition, % at 5.96 µM
# A number is an active result; – = inactive; · = not tested or not shown; ! = not active in a repeat. Rows were chosen to be rich in hits. Some 1.6% of all compounds tested hit in one or more screens of this group. Cut-off read from the data, not from the text of the source, unless noted: active = inhibition above about 43%; inactive = the rest.
SMILES,PME-1 inh,LYPLA2 counter,LYPLA1 inh,Fam108B counter,PREPL inh,MEX-5 binding,PREPL confirm
O=C1COc2ccc(C(=O)COC(=O)c3ccccc3[N+](=O)[O-])cc2N1,–,–,–,–,–,–,·
Cc1ccccc1-c1nn(-c2ccc(F)cc2F)cc1CNCCCO,–,–,–,–,–,–,·
CC1(OC(=O)C2CCCC2)C(=O)C=C2C=C(c3ccsc3)N(CC3CC3)C=C2C1=O (stereo not drawn),–,–,–,–,43.3,–,–
COCCNc1nc(C)cc(-c2cc(C(=O)NC3CCCC3)on2)n1,–,–,–,–,–,–,·
COc1ccc(-n2nc3c(N4CCC(C(=O)NCCc5ccccc5C)CC4)nnc(C)c3c2C)cc1,–,–,–,–,52,–,–
CC(C)C(NC(=O)c1ccc(Cl)c([N+](=O)[O-])c1)C(=O)NCc1ccccn1 (stereo not drawn),·,·,·,·,–,·,·
O=C(NC(Nc1ncccn1)C(=O)c1ccccc1)c1ccccc1 (stereo not drawn),–,–,–,–,–,–,·
COc1cc(/C=N/n2cnnc2)ccc1OCc1ccccc1,–,–,–,–,46.2,–,–
CC(C)OP(=O)(OC(C)C)C(Nc1cccc(C(=O)O)c1)c1ccccc1 (stereo not drawn),–,–,–,–,–,–,·
O=C(NCc1ccc2c(c1)OCO2)c1cc(COc2c(F)cccc2F)on1,–,–,–,–,–,–,·
CC1=NN(c2ccc(C(=O)O)cc2)C(=O)/C1=C\c1ccc(OC(=O)c2cccs2)cc1,–,–,–,–,45,–,62
CC(C)c1nnc(NC(=O)CCC(=O)N2CCN(c3ccc(Cl)cc3)CC2)s1,–,–,–,–,43,–,–
Cc1ccn2c(Nc3ccccc3C)c(-c3ccccn3)nc2c1,–,–,–,–,51.9,·,–
COC(=O)CCCC1=CC2=CC(=O)C(C)(OC(=O)c3cccs3)C(=O)C2=CN1CCc1c[nH]c2ccccc12 (stereo not drawn),–,–,–,–,45,–,–
COc1ccc(-n2c(C)cc(-c3csc(N)n3)c2C)cc1,–,–,–,–,43,–,–
O=C(NCCc1c[nH]c2ccccc12)C(=O)NCC(c1ccco1)N1CCN(c2ccccc2)CC1 (stereo not drawn),–,–,–,–,46,–,–
CN(C)c1ccc(N=C/C=C2\N(C)c3ccccc3C2(C)C)cc1,–,–,–,–,70.0,–,68.3
Cc1ccnc(SCC(=O)O)n1,–,–,–,–,–,–,·
COc1ccc2c(c1)[nH]c1c(N3CCN(Cc4ccc5c(c4)OCO5)CC3)ncnc12,26,–,–,–,67,–,64
COc1ccc(-n2nc3c(N4CCC(C(=O)NCC(C)c5ccccc5)CC4)nnc(C)c3c2C)cc1 (stereo not drawn),–,–,–,–,50,–,–
O=C1/C(=C/c2ccc(Cl)cc2)SC(=S)N1CCC(=O)N1CCCCC1CCO (stereo not drawn),–,–,–,–,–,–,·
CC(=O)C1=C(O)C(=O)N(CCCn2ccnc2)C1c1ccc(Br)cc1 (stereo not drawn),–,–,–,–,–,–,·
COc1cc(CCC(=O)Nc2nnc(C)s2)cc(OC)c1OC,–,–,–,–,–,–,·
CC1=CCC2COC(c3ccc[n+](Cc4ccccc4)c3)C1C2 (stereo not drawn),–,–,–,–,49,–,–
COC(=O)c1[nH]c2ccc(C)cc2c1NC(=O)CN1CCCc2ccccc21,–,–,–,–,48.7,–,48.1
SMILES,PME-1 inh,LYPLA2 counter,LYPLA1 inh,Fam108B counter,PREPL inh,MEX-5 binding,PREPL confirm
CCOc1cc(C=C(C#N)C#N)ccc1Oc1ccc([N+](=O)[O-])cn1,–,–,–,–,–,–,·
Cc1ccc(-c2csc(N3CCN(c4cc5c(cc4Cl)nc(-c4ccncc4)n5CCN4CCCCC4)CC3)n2)cc1,–,–,–,–,44.6,–,–
O=C(O)c1cccc(N2C(=O)c3ccc4c5c(ccc(c35)C2=O)C(=O)N(c2cccc(C(=O)O)c2)C4=O)c1,–,–,–,–,–,–,·
CNC[C@@H]1Oc2c(NC(=O)Nc3ccc(F)cc3)cccc2C(=O)N([C@H](C)CO)C[C@@H]1C,·,·,·,·,–,·,·
C/C(=N\NC(=O)C1CCCN(S(=O)(=O)c2ccccc2)C1)c1ccncc1 (stereo not drawn),–,–,–,–,43,–,–
COc1cc(/C=C2\C(=N)N3N=C(S(C)(=O)=O)SC3=NC2=O)ccc1OC(=O)c1ccco1,–,–,–,–,61,–,85
CN(C)S(=O)(=O)c1ccc(C(=O)NCC2CC2(Cl)Cl)cc1 (stereo not drawn),–,–,–,–,–,–,·
COCCNC(=O)/C(C#N)=C/c1c(N2CCN(c3ccc(OC)cc3)CC2)nc2c(C)cccn2c1=O,–,–,–,–,54,–,49
COc1cc2cc3c(N)c(C(=O)NCc4ccco4)sc3nc2cc1OC,47,–,–,–,46,–,57
c1ccc2c(c1)nc(NCCN1CCOCC1)c1nncn12,–,–,–,–,–,–,·
CCCn1c(C)cc(-c2csc(N)n2)c1C,–,–,–,–,44,–,–
Cc1ccccc1-c1nc(CS(=O)CC(=O)NC2CCCC2)c(C)o1 (stereo not drawn),–,–,–,–,–,–,·
C#CCOCCOCCOCCNc1nc(N2CCN(C(=O)CCCCCCCCCCNC(=O)[C@H](CCCCN)n3cc(CCCC(=O)O)nn3)CC2)nc(N2CCN(C(=O)CCCCCCCCCCNC(=O)[C@H](CCCN=C(N)N)n3cc(C[C@@H](C)CC)nn3)CC2)n1,–,–,–,–,43.6,–,–
COc1ccc(NC(=O)c2ccc(-c3ccc(-c4noc(C)n4)cc3C)cc2)cc1N1CCN(C)CC1,–,–,–,–,76,·,60
Cc1nc(NCCc2ccccc2)sc1C(=O)O,–,–,–,–,–,–,·
CCN(CCCNC(=O)C1c2ccccc2C(=O)N(CCOC)C1c1ccc(F)cc1)Cc1ccccc1 (stereo not drawn),–,–,–,–,49,–,–
COc1cc(/C=C2\C(=N)N3N=C(S(C)(=O)=O)SC3=NC2=O)ccc1OC(=O)c1cccs1,–,–,–,–,76,–,88
COc1cc(/C=C2/C(=O)NN(c3cccc(C)c3)C2=O)ccc1OC(=O)c1ccco1,–,–,–,–,56,–,–
Cc1ccn2c(Nc3ccccc3)c(-c3ccccn3)nc2c1,–,–,–,–,66.7,–,63.1
O=C1CCC(c2ccccc2)=NN1Cc1c(F)cccc1Cl,–,–,–,–,–,–,·
O=C1/C(=C/c2ccccc2F)SC(=S)N1CCC(=O)N1CCCCC1CCO (stereo not drawn),–,–,–,–,46,–,43
